Compound activity (PubChem)
A selection: hits, their analogues and other compounds. The true share with any hit is near 6.8%.
Cy5 interf NS3h – counter-screen for HCV NS3 helicase inhibitors: fluorescence interference. Cy5-dT15 DNA with NS3h; actives lie on both sides; signal over control mean, under 1 quenches. 6% of 16,000 active. fluorescence interference ratio at 100 µM;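 active = compound fluorescence over control fluorescence at most 0.8, a quencher, or at least a set upper limit, an enhancer; inactive = ratio between 0.8 and the set upper limit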
HCV NS3h FP – blocks HCV NS3 helicase binding to DNA. NS3h Cy5-dT15 DNA binding, fluorescence polarization. inhibition, % at 100 µM. 1.6% of 16,000 active. AID 687043;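 active = inhibition above the average over every tested compound plus 3 SD, cut at about 40% in these data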
An asterisk follows results filed as active.

SMILES	Cy5 interf NS3h	HCV NS3h FP
Cc1ccc(C2CC(C(F)(F)F)n3ncc(C(=O)N4CCN(c5ccc(F)cc5)CC4)c3N2)cc1 (centres undefined)	0.63*	3
O=C1NC(=S)N(c2ccc(F)cc2)C(=O)/C1=C/c1ccc(F)cc1	0.65*	8
COc1ccc(S(=O)(=O)N(CC(=O)Nc2cccc3ccccc23)c2ccc(C)cc2)cc1OC	0.68*	28
C=CCN1C(=O)c2ccccc2C1(O)c1ccc(OC)cc1 (centres undefined)	0.74*	9
COc1ccc(/C=C(\C#N)c2nn(-c3ccccc3)c(N)c2C#N)cc1[N+](=O)[O-]	0.79*	-30
COc1ccc(S(=O)(=O)N(CC(=O)Nc2ccc(C(C)=O)cc2)c2ccc(C)cc2)cc1OC	0.91	10
O=C(COc1cccc2ccccc12)Nc1ccncc1	0.8*	8
Cc1ccc(N2NC(=O)/C(=C\c3ccc(Br)cc3)C2=O)cc1	0.91	19
COc1ccc2c(-c3ccccc3)cc(=O)[nH]c2c1	0.98	2
Cc1ccc(/C=C2\C(=O)NC(=S)N(c3ccc(Br)cc3)C2=O)o1	1.1	7
CCOc1ccccc1NC(=O)CCCOc1ccc(Cl)cc1Cl	1	-7
CCOc1ccc(C(=O)Nc2ccc(NC(=O)CC)cc2)cc1Cl	0.73*	16
O=C(O)CCCN1C(=O)C(=O)C(=C(O)c2ccc(Cl)cc2)C1c1ccccc1 (centres undefined)	1.1	31
O=C1NC(=S)NC(=O)C1=Cc1ccccc1OCc1ccccc1Cl	0.97	27
COc1ccc(C(N)=O)cc1NC(=O)COc1ccc(F)cc1	0.94	7
Cc1[nH]n(-c2ccccc2)c(=O)c1C=C1C=Nc2ccccc21	1	8
CCCC(C)NS(=O)(=O)c1ccc(OC)cc1 (centres undefined)	1.1	5
COC(=O)C1=C(O)/C(=C/c2ccc(OCC(=O)NC(C)C)cc2)N=C1C	1	9
CCOC(=O)C1CCN(C(=O)CC(c2ccccc2)c2ccccc2)CC1	1	13
COc1ccc(/C(N)=N\OC(=O)COc2ccccc2C)cc1	0.97	14
COc1ccc(/C=C2/N=C(c3sc4ccccc4c3Cl)OC2=O)cc1OC	0.99	0
CC(CCC(=O)Nc1nc2ccccc2s1)CC(=O)Nc1nc2ccccc2s1 (centres undefined)	0.98	7
CCc1ccccc1NC(=O)COc1ccc(C)cc1	1	19
Cc1ccc(C)c(S(=O)(=O)Nc2ccc(Cl)cc2)c1	0.92	9
CCOC(=O)c1sc(NC(=O)c2cc3n(n2)C(C(F)(F)F)CC(c2ccc4c(c2)OCO4)N3)c(C(=O)OCC)c1C (centres undefined)	1	2
SMILES	Cy5 interf NS3h	HCV NS3h FP
COc1ccc(CCNc2cc(N3CCN(C)CC3)ccc2[N+](=O)[O-])cc1OC	0.98	46*
Cc1ccccc1C(=O)Nc1ccc(-c2cnc(-c3ccc(NC(=O)c4ccccc4C)cc3)nc2)cc1	0.75*	18
Cc1cccc(C(=O)N2N=C3CCCCCC3C2(O)C(F)(F)F)c1O (centres undefined)	0.93	5
CN(C)Cc1c(O)c[n+]([O-])c2ccccc12	1	4
O=C(NCc1ccc(Cl)cc1)c1ccc(I)cc1	0.98	21
Nc1nc2c(s1)-c1ccccc1CC2	1.2*	29
O=P(O)(CP(=O)(O)c1ccccc1)c1ccccc1	1.1	-11
NC(=O)/C=C/c1cn(-c2ccccc2)nc1-c1ccccc1	0.93	17
Cc1ccc(C(=O)Nc2ccccc2)cc1[N+](=O)[O-]	0.63*	10
Cc1ccc(S(=O)(=O)N(CC(C)C)CC(C)C)cc1	0.94	5
CCCN1C/C(=C\c2ccccc2)C(=O)/C(=C/c2ccccc2)C1	1	5
CC(C)(C)C(=O)/C=C(N)\C=C\c1ccccc1	0.64*	12
CC(=O)c1cccc(NC(=O)c2ccc(C(=O)Nc3cccc(C(C)=O)c3)cc2)c1	1	-4
COCCOC(=O)C1=C(C)NC(C)=C(C(=O)OCCOC)C1c1ccc(-c2cccc(Cl)c2Cl)o1	0.91	11
Cc1ccc(OCC(=O)n2cnnc2N)c(Br)c1	1	3
COc1ccc(CCNC(=O)COc2cccc3ccccc23)cc1	1	12
CCOc1ccc(S(=O)(=O)N(CC(=O)NC)c2ccc(C)cc2)cc1	1.2*	0
c1ccc(CCNc2ccnc3cc4ccccc4cc23)cc1	0.96	2
O=C(NCC1CCCO1)C(=O)Nc1ccccc1F (centres undefined)	0.99	2
Cc1cccc(/C(N)=N\OC(=O)c2cccc(Br)c2)c1	1	14
Nc1nonc1-n1nnc(CN2CCOCC2)c1CN1CCOCC1	1.1	11
O=C(COc1ccccc1[N+](=O)[O-])Nc1ccc2oc(-c3ccccc3Br)nc2c1	1.1	-20
CC(C)(C)NC(=O)CN(c1ccc(Cl)cc1)S(C)(=O)=O	0.95	5
COc1ccccc1N1C(=O)/C(=C/c2cccc(O)c2)SC1=S	0.95	14
CC(=O)Nc1sc2c(c1C(=O)Nc1ccccc1C)CCC2	0.93	-4
SMILES	Cy5 interf NS3h	HCV NS3h FP
COc1ccccc1CC1CC(=O)N(c2ccc(Cl)c(Cl)c2)C1=O (centres undefined)	1	1
COc1ccc(C(=O)CSc2nnc(Sc3nc4ccccc4[nH]3)o2)cc1	0.54*	10
CCOc1ccc(C(=O)Nc2ccc(-c3nc4ccc(C)cc4s3)cc2)cc1	1.1	2
O=C(Nc1ccc(Cl)c(Cl)c1)Nc1nnc(-c2ccccc2I)s1	1.1	2
CC(C)c1ccc(/C=C2\SC(=S)N(C3CCS(=O)(=O)C3)C2=O)cc1 (centres undefined)	0.95	-1
COc1ccc(C2C(=C(O)c3ccc(C)cc3)C(=O)C(=O)N2c2ncc(S(=O)(=O)c3ccc([N+](=O)[O-])cc3)s2)cc1 (centres undefined)	0.84	14
Cc1ccccc1/C=C1/SC(=Nc2ccc(F)cc2)NC1=O	1	3
COc1cc(/C=C2/C(C)=C(C#N)c3nc(N)c(C#N)c(C)c32)c([N+](=O)[O-])cc1OC	0.97	47*
N#Cc1cc([N+](=O)[O-])ccc1N=Cc1ccc(C#Cc2ccccc2)cc1	0.79*	10
Cc1cccc(NC(=O)C(=O)NCc2ccc3c(c2)OCO3)c1	1.1	10
COCCCNC(=O)CN(c1cccc([N+](=O)[O-])c1)S(=O)(=O)c1ccccc1	0.73*	14
C=CCOc1c(I)cc(C=C2C(=O)NC(=S)NC2=O)cc1OCC	0.71*	22
CC(NC(=O)c1cccc2ccccc12)C(=O)O (centres undefined)	1	3
COc1cc(NC(=O)c2cc3nc(-c4ccc5c(c4)OCO5)cc(C(F)(F)F)n3n2)c(OC)cc1Cl	1.1	10
O=C(O)CCCC(=O)OCc1ccco1	1	48*
NS(=O)(=O)c1ccc(NC(=O)c2ccc(Oc3ccccc3)cc2)cc1	1.2*	1
CC(NC(=O)C(=O)NCC1CCCO1)c1ccccc1 (centres undefined)	0.64*	-2
Cc1cc(C)n(-c2nc(Nc3ccc(Br)cc3)nc(-n3nc(C)cc3C)n2)n1	0.97	19
CCOc1cc(/C=C2\C(=O)NC(=O)N(c3ccc(Cl)cc3)C2=O)cc(Br)c1OC	1	7
